# High-throughput results deposited in PubChem BioAssay by National Center for Advancing Translational Sciences (NCATS).
# KB-3-1 tox: kills parental KB-3-1 adenocarcinoma cells. Potency, µM (series often up to 46.1 µM), most hits filed as cytotoxic. KB-3-1 viability, CellTiter-Glo ATP luminescence, 72 h. 1.4% of 400,000 active; further: nearly all actives have a fitted effect of over 60% in size
#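 Luminescent ATP read-out (CellTiter-Glo) measures survival of drug-naive KB-3-1 cells after 72 h compound exposure at 37 °C. Titration series was screened from lowest to highest concentration, with DMSO vehicle plates as background controls.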
# MCF10A rerep: inducers of DNA re-replication in MCF 10A breast cells; MCF 10A DNA re-replication, Hoechst nuclear intensity, 48 h; Potency, µM (top dose mostly 46.1 µM), actives largely listed as activators; 2.9% of 350,000 active; AID 624296; further: nearly all actives have a fitted effect of over 50% in size
# hERG WT inh: blocks the wildtype human KCNH2 potassium channel; Q12809; U2OS, BacMam KCNH2, thallium flux FluxOr; hits give low values; activity change, % at 1.84 µM; 0.37% of 340,000 active; AID 720551;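 active means maximum activity change below -70%; inconclusive means maximum activity change between -70% and -50%; inactive means maximum activity change above -50%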
# Target sequence (Q12809 whole entry, looked up): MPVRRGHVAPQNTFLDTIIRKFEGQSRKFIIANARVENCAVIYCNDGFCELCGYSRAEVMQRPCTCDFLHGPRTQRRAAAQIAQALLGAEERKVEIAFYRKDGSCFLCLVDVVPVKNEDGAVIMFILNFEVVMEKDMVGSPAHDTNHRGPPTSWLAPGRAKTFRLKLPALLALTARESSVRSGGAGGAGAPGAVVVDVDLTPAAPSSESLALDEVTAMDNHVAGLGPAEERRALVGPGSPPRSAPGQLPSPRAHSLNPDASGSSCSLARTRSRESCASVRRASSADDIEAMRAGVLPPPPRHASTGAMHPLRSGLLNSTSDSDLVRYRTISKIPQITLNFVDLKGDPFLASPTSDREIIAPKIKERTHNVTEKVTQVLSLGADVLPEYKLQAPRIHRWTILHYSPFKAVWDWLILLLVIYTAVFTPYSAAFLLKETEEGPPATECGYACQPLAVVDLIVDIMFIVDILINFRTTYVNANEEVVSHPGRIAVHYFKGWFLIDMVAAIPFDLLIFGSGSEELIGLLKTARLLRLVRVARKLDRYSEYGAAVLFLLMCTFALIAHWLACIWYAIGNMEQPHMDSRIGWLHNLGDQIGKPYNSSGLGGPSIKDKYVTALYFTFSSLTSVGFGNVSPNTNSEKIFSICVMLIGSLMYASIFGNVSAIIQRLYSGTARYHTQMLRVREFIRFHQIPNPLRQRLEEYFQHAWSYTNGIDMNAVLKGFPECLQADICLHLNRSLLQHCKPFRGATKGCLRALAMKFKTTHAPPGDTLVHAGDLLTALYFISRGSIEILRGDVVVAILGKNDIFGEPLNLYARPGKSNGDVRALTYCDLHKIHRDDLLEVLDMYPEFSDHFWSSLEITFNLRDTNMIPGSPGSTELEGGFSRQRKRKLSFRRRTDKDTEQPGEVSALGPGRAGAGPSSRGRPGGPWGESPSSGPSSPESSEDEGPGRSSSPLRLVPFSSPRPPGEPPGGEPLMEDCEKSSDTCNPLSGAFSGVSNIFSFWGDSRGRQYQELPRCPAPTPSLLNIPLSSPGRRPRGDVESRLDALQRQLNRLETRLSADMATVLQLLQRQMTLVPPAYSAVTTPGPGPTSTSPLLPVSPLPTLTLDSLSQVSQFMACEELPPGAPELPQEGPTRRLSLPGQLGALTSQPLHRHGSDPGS
#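 U2OS cells transduced with wild-type KCNH2 virus are loaded with FluxOr dye for 45 min, and thallium flux is measured in kinetic reads before and after stimulation buffer. Rate constants are normalized to DMSO controls.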
# SW480 rereplic: inducers of DNA re-replication in SW480 colon cancer cells; SW480 DNA re-replication, Hoechst DNA content imaging, 48 h; Potency, µM (top dose mostly 46.1 µM), most hits filed as activators; 1.8% of 340,000 active; AID 624297; further: nearly all actives have a fitted effect of over 55% in size
#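 Readout is total intensity of Hoechst-stained nuclei, excited at 405 nm and collected at 500-530 nm. Compound treatment lasted 48 hr at 37 C in 5% CO2 before staining.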
# KCNH2 3.1 block: inhibitors of human KCNH2 3.1 potassium channel isoform. U2OS KCNH2 3.1, thallium flux FluxOr; hits give low values. activity change, % (tested at about 1.8 µM). 0.95% of 340,000 active. AID 720553;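 active means maximum activity change below -70%; inconclusive means maximum activity change from -70% to -50%; inactive means maximum activity change above -50%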;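 further: thallium influx rate constant from kinetic fluorescence after stimulation buffer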
#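 U2OS cells transduced with KCNH2 3.1 mutant virus (1.77 x 10^8 /mL, 4 h), plated overnight at 37 C, loaded 45 min with FluxOr dye plus Red40 quencher. Thallium flux rate constant from kinetic reads after stimulation buffer, normalised to controls.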
# KB-V1 MDR tox: kills drug-selected multidrug resistant KB-V1 cells; KB-V1 MDR cells viability, CellTiter-Glo, 72 h; Potency, µM (series often up to 46.1 µM), actives largely listed as cytotoxic; 3.4% of 400,000 active; AID 1347076; further: nearly all actives have a fitted effect of over 60% in size
#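 KB-V1, DMEM (no phenol red) + 10% FBS; cpd pin-transferred, titration series; 72 h, 37 degrees C; CellTiter-Glo, luminescence. Data normalized, curve-fit.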
# Numbers stand for hits; n = inactive; u = inconclusive; x = not tested or not shown; [ ] = remark or other dose. A selection: hits, their analogues and other compounds. The true share with any hit is near 7.6%. Unless noted, the call rests on the fitted dose curve; in most records, active means well fitted curve in the direction sought with a large enough effect; inconclusive means small, poorly fitted or top-dose-only effect, or another doubt; inactive means no such curve, though single readings can be large; an effect the other way counts as inactive or inconclusive.
SMILES,KB-3-1 tox,MCF10A rerep,hERG WT inh,SW480 rereplic,KCNH2 3.1 block,KB-V1 MDR tox
CCOc1ccc(C(=O)NCCCN2CCOCC2)cc1OCC,n,n,n,n,n,n
CCOc1ccccc1-n1nnnc1SC(C)C(=O)OC (stereo unspecified),n,n,n,n,n,n
Cc1c(Cc2ccccc2)c(=O)n2c([nH]c3ccccc32)c1C#N,u,n,n,n,n,13µM
O=C1CC(c2cccc(Cl)c2)c2cc3c(cc2N1)CCC3 (stereo unspecified),n,n,n,n,n,8.2µM
Cc1ccc(OCC(O)CNS(=O)(=O)c2ccccc2C(=O)O)cc1 (stereo unspecified),n,n,n,n[9.22 µM],n,n
Cc1ccc2c(c1)C(=O)N1[C@H]3c4cc(C)ccc4OC[C@@H]3[C@H](c3ccccc3)[C@]1(C)C(=O)N2,u,5.8µM,n,u,n,u
COc1cc2ccc(C(C)=NOC(C)=O)cc2cc1OC,5.2µM,x,n,x,n,2.1µM
O=C(COC(=O)c1cc([N+](=O)[O-])ccc1NCc1ccccc1Cl)NCC(F)(F)F,n,21µM,n,n,n,n
CCN1CCN(CC(O)COC(C)C)CC1 (stereo unspecified),n,n,n,n,n,n
Cc1ccccc1-n1nnnc1SC(C)C(=O)NC1CCCc2ccccc21 (stereo unspecified),n,n,n,u,n,3.7µM
Cc1ccc(CSCc2nc3ccccc3[nH]2)cc1,n,16µM,n,u,n,n
Nc1ccccc1-c1nc2ccccc2[nH]1,n,n[0.0737 µM],n,n,n,n
O=C(NCCc1ccccc1F)C1CC(=O)N(c2cccc(C(F)(F)F)c2)C1 (stereo unspecified),n,n,n,n,n,13µM
O=C(Nc1sc2c(c1C(=O)O)CCC2)c1cccs1,u,n,n,n,n,23µM
CC(C)CNC(=O)CN(C1CCCCC1)S(C)(=O)=O,n,u,n,6.51µM,n,n
CCC(=O)N1CCc2cc(Br)cc(S(=O)(=O)CCC(=O)Nc3ccc(C)c(F)c3)c21,n,x,x,x,x,n
CC1CCN(C(=O)C2CCN(S(=O)(=O)c3cccc4nonc34)CC2)CC1,n,u,n,u,n,u
CC1=Nc2ccccc2N=C(NC(=O)CSc2nnnn2-c2ccccc2)C1c1ccccc1 (stereo unspecified),n,n,n,n,n,13µM
COc1ccccc1-c1cc(C(F)(F)F)nc(S(=O)(=O)CCCC(=O)Nc2ccc(F)c(Cl)c2)n1,n,x,x,x,x,u
COc1ccc(CCn2c(=N)c(S(=O)(=O)c3ccccc3)cc3c(=O)n4ccccc4nc32)cc1,n,3.7µM,n,n,n,n
CCc1ccc(-c2cc(C(F)(F)F)n3nc(C(=O)Nc4cnn(Cc5ccc(C)cc5)c4)cc3n2)s1,n,u,n,n,n,3.7µM
Cc1nc(-c2ccc(S(=O)(=O)N3CCN(c4ccccc4F)CC3)cc2)co1,n,x,x,x,x,u
Cc1cccc(NC(=O)CNC(=O)c2cccc(S(=O)(=O)NCc3cccs3)c2)c1C,n,n,n,n,n,n
Cc1ncccc1C(=O)N1CCCC(c2cc(C(=O)Nc3ccc(C(C)(C)C)cc3)no2)C1 (stereo unspecified),n,x,x,x,x,n
COc1cccc(NS(=O)(=O)c2ccc3c(c2)[C@H]2C=CC[C@H]2[C@@H](c2ccccc2Cl)N3)c1,u,x,x,x,x,n
SMILES,KB-3-1 tox,MCF10A rerep,hERG WT inh,SW480 rereplic,KCNH2 3.1 block,KB-V1 MDR tox
CSC(SC)=C(C#N)C(=O)c1ccccc1,n,23µM,n,u,n,u
O=C(NCCCN1CCOCC1)c1ccc(Sc2cccc(Cl)c2)c([N+](=O)[O-])c1,u,n,n,n,n,20.6µM
CCCC(=O)OCC(=O)NCc1ccc(Cl)cc1,n,n,n,n,n,n
O=S(=O)(c1cccc(C(F)(F)F)c1)N1CCN(CC(O)COCc2ccccc2)CC1 (stereo unspecified),n,n,n,n,n,n
CC(Nc1nc(-c2cccnc2)nc2ccccc12)c1ccc(F)cc1 (stereo unspecified),u,u,n,n,n,18µM
COc1ccc(CNC(=O)c2c(C)oc3c2C(=O)c2ccccc2C3=O)cc1,u,4.61µM,n,20.6µM,n,n
CC(=O)c1ccc(N2CCN(C(=S)Nc3cc(C)ccn3)CC2)cc1,u,x,x,x,x,n
Cc1ccc(NC(=O)COc2ccc(Br)cc2CO)cc1S(=O)(=O)N1CCOCC1,n,n,n,n,n,n
Cc1nc(C(=O)N2CCC(C)(C(=O)NS(=O)(=O)C3CC3)C2)c(C)o1 (stereo unspecified),n,x,x,x,x,n
CNc1ccc(Br)cc(C(=O)/C=C/c2ccc(OC)cc2)c1=O,u,u,n,n,n,u
CC(NC1=CC(=O)c2cccnc2C1=O)C(O)c1ccccc1 (stereo unspecified),8.2µM,3.66µM,n,11.6µM,n,14.6µM
CC1CN(C(=O)Nc2ccc(C(=O)NCc3cccc(F)c3)cc2)c2ccccc2S1 (stereo unspecified),n,x,x,x,x,n
Cc1ccc(C(=O)CSc2nnc(CNc3ccc(F)cc3)o2)cc1,n,n,n,n,n,n
O=c1[nH]c(C2CCCN(S(=O)(=O)Cc3ccccc3)C2)nc2c1nnn2Cc1cccc(Cl)c1 (stereo unspecified),n,n,n,n,n,n
O=C(NCCC(=O)N1CCN(S(=O)(=O)c2ccccc2F)CC1)Nc1ccccc1,n,n,n,n,n,n
Cc1ccc(S(=O)(=O)/N=C2/C=C(Sc3ncn[nH]3)C(=O)c3ccccc32)cc1,n,n,n,8.2µM,n,u
COc1ccc(NC(=O)CCc2ccccc2)cc1S(=O)(=O)N1CCCCC1,u,n,n,n,n,5.17µM
COc1cc(C(=O)NC(=S)N(C)Cc2ccccc2)cc(OC)c1OC,n,n,n,n,n,n
Cc1ccc2nc(NCc3ccccc3)[nH]c2c1,5.2µM,u,n,5.2µM,n,5.8µM
Cc1ccc(NC(=O)CN2C(=O)CC(c3ccco3)Sc3ccccc32)cc1Cl (stereo unspecified),n,x,x,x,x,n
O=C(CSc1nnnn1-c1cccc(F)c1)NC1CCCCC1,n,n,n,n,n,18µM
CN(C)Cc1cc(C(F)(F)F)ccc1C(O)(c1ccccc1)c1ccccc1,u,n,n,u,n,21µM
N#Cc1c(NC(=O)c2ccccc2Cl)n(Cc2ccccc2)c2nc3ccccc3nc12,u,u,n,11µM,n,u
CCOc1ccccc1NC(=O)CCCc1nc2ccccc2c(=O)[nH]1,n,n,n,n,x,18.4µM
